# Results: the supplement of paper PMC6555819
# Tested on: LXRa:RXRa (NR concentration 270 nM, RXRa partner concentration 90 nM)
# Assay: PBM binding z-score (relative to random genomic background probes); higher = stronger binding; sequences stand for … in GC…GCGATTGACAGCGTAGAATGAAGG
# In short: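 Custom Agilent 4×180K protein-binding microarrays carried double-stranded probes. Their 34-nt variable regions held direct-repeat seeds, single-nucleotide variants, half-site ablations and random human genomic background sequences. Arrays were incubated 1 h with ligand-free nuclear receptor dimers in PBS pH 7.4, 2% milk, 0.02% Triton X-100, 1 mM DTT, 0.2 mg/mL BSA and 0.4 mg/ml salmon testes DNA. Antibodies against each partner (one per run) detected binding, and scanned fluorescence was regression-normalized. Binding z-scores use random background probes as reference.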
row,Sequence,PBM binding z-score
1,ATCTCTAGGTAAAGGTAGTTCAGTGAATGCAAAT,2.47
2,ACTTTTAGTTGAGACGAGGGCAACCGATAGGTTG,0.517
3,TGTTGTAGATCAGCAGGTTAAGAAAGCTGGCCAA,-0.297
4,CACCCTAGGTCAGGGCCAGTATAGGAGGAACGTT,2.6
5,AGAATGAGGTTATTAAGATCTGGGAATTGCGGTC,1.89
6,CGTCCAAGGTCAGAGACGTCAGTGAATGCCGAGT,2.77
7,ATCTCTCGGTAACAAGTTCAGTGAAAGAGAGGAC,0.429
8,TCTATTAGTTGAAGGGCAACCAACGAGTCCGTTT,0.763
9,TCTATTAGTTGCAGGGCAACCGACGAGTCCGTTT,0.804
10,CAAACTGGGTCACGAAAGGTCAAAGTCGAATGAC,8.03
11,TTCCCAAGGTGAAAGGTCGTTGATGCACGCCTTG,3.79
12,CGTACAAGGTCATAGGAGGTCAGTGAAGACAGAT,7.5
13,CCTAGCAGGCCACTCTGGGTCACTCAAGGCTTGA,4.55
14,AGTCAAAGTTCATCTAGGTAACGTACGATATGCT,6.13
15,CAAACTAGGTCATGAAAGGTCAAAGTCGAATGAC,8.15
16,CGTCCAAGTTCAAGGTAACGTAACAGAAAGCAGC,2.37
17,CAAACTAGGTCGCAGAGGTCAAAGTCCGTGCGTA,6.03
18,CCTATTAGTTGACCATAAGGGCAACGGAAGCTCG,0.337
19,CAAACTAGGTCACGAAAGGACAAAGTCGAATGAC,6.1
20,CCTCTGAGGACAGAAGGTCAGAGCTGTCCGCTTT,1.73
21,TCTACTAGTTGAAGGGCAACCGACGAGTCCGTTT,0.156
22,GCTAGCAGGCCATGTGGGTCACTCAATGACGGGC,-0.154
